Laboratory results from PubChem BioAssay (EPA / NIEHS).
Records with an inconclusive call do not appear. The source made the active and inactive calls. The calls were made as follows, unless noted: active = hit-call score of the fitted dose curve at least 0.9, where 1 is the maximum; inactive = score below 0.9.

Tests used:
[1] = CCTE_Harrill_HTTr_Viability_MCF7: CCTE's 6-hour Cell Viability Assessment for the High-Throughput Transcriptomics (HTTr) Platform, in MCF-7 cells cultured in DMEM + 10% fetal bovine serum, Harrill Lab (AID 2284010)
Outline: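 Membrane integrity was scored by high-content imaging of propidium iodide dye exclusion after a 6 h exposure across an eight-point dilution series. Data were fitted bidirectionally relative to DMSO as negative control and baseline.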

[2] = CCTE_Harrill_HTTr_Apoptosis_MCF7: CCTE's 6-hour Apoptosis Assessment for the High-Throughput Transcriptomics (HTTr) Platform, in MCF-7 cells cultured in DMEM + 10% fetal bovine serum, Harrill Lab (AID 2284011)
Outline: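 MCF-7 cells in DMEM + 10% FBS exposed 6 h to chemicals over an eight-point dilution series. Caspase-3/7 activation imaged by high-content CellEvent Green staining; fitted bidirectionally versus DMSO.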

[3] = CCTE_Harrill_HTTr_CellCount_MCF7: CCTE's Cell Proliferation Assessment for the High-Throughput Transcriptomics (HTTr) Platform, Harrill Lab (AID 2284012; active = hit-call score of the fitted dose curve at least 0.9, where 1 is the maximum;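 also: cells exposed to compound for six hours; intended direction is loss of nuclei count meaning fewer cells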)
Outline: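 MCF-7 cells were exposed for 6 h to an eight-point dilution series; Hoechst-labeled nuclei were counted by high content imaging. Curves were fitted bidirectionally against DMSO as negative control and baseline, with signal loss indicating reduced cell count.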

[4] = molecular target: Estrogen receptor (Homo sapiens) (UniProt P03372); assay: CCTE_Deisenroth_AIME_96WELL_LUC_Active: CCTE's 96-well Estrogen Receptor Transactivation Assay with AIME metabolic competence (ERTA luciferase; metabolism positive), Deisenroth Lab (AID 2284023; active = hit-call score of the fitted dose curve at least 0.9, where 1 is the maximum)
Chain of Estrogen receptor (Homo sapiens) (P03372 whole entry, looked up): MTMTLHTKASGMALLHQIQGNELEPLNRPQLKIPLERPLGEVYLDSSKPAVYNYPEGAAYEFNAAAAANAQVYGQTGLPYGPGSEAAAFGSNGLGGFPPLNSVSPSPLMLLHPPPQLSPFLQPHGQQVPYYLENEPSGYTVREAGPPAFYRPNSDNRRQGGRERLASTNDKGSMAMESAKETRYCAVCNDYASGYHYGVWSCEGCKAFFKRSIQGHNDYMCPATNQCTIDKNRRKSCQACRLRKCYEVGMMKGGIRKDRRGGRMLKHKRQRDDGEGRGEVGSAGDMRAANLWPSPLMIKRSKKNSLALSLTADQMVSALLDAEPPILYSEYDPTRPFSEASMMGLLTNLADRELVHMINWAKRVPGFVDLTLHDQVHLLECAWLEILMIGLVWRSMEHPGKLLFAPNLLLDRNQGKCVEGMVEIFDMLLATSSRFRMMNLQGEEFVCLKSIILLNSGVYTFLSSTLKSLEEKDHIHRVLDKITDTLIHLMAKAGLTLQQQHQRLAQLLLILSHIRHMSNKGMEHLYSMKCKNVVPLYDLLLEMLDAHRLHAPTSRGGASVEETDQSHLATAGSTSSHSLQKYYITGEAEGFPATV
Outline: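 Chemicals pre-incubated 2 h with alginate-immobilized phenobarbital/beta-naphthoflavone-induced male Sprague Dawley rat liver S9, then medium transferred to VM7Luc4E2 cells for 24 h luciferase read-out. 10-point series 0.002 - 200 uM; fitted relative to 17beta-estradiol.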

[5] = molecular target: Estrogen receptor (Homo sapiens) (UniProt P03372); assay: CCTE_Deisenroth_AIME_96WELL_LUC_Inactive: CCTE's 96-well Estrogen Receptor Transactivation Assay without AIME metabolic competence (ERTA luciferase; metabolism negative), Deisenroth Lab (AID 2284025; active = hit-call score of the fitted dose curve at least 0.9, where 1 is the maximum)
Procedure: CCTE_Deisenroth_AIME_96WELL (AIME metabolism assay) is a cell-based, single-readout assay that uses VM7Luc4E2, a human mammary gland/breast cell line, with measurements taken at 24 hour after chemical dosing in a 96-well plate.CCTE_Deisenroth_AIME_96WELL_LUC_Inactive is one of four assay components measured or calculated from the CCTE_Deisenroth_AIME_96WELL assay. It is designed to make measurements of luciferase induction, a form of inducible reporter, as detected with bioluminescence signals by luciferase-coupled ATP quantitation technology.CCTE_Deisenroth_AIME_96WELL_LUC_Inactive is a component of the CCTE_Deisenroth_AIME_96WELL assay that measures the effect of retroftting the VM7Luc ERTA assay with the Alginate Immobolization of Metabolic Enzymes (AIME) metabolism method. AIME is optimized to impart phase I hepatic metabolism using phenobarbital/beta-naphthoflavone induced hepatic S9 from male Sprague Dawley rats. Parent chemicals are incubated for 2 hours in the AIME assay prior to transfer to the VM7Luc ERTA assay plate. […] This endpoint evaluates reporter induction in metabolism negative mode. […] This assay endpoint, CCTE_Deisenroth_AIME_96WELL_LUC_Inactive, was analyzed in the positive analysis fitting direction relative to 17beta-estradiol as the positive control in the ERTA assay. […]

[6] = CCTE_Deisenroth_AIME_96WELL_CTox_Active: Cytotoxicity Assessment (CTOX) in CCTE's 96-well Estrogen Receptor Transactivation Assay with AIME metabolic competence (metabolism positive), Deisenroth Lab (AID 2284028; active = hit-call score of the fitted dose curve at least 0.9, where 1 is the maximum)
Outline: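 Chemicals (0.002–200 uM) were first incubated 2 h with alginate-immobilized phenobarbital/beta-naphthoflavone-induced male rat liver S9; conditioned medium then went onto VM7Luc4E2 cells for 24 h, with viability read by protease-substrate fluorescence, fitted bidirectionally.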

[7] = CCTE_Deisenroth_AIME_96WELL_CTox_Inactive: Cytotoxicity Assessment (CTOX) in CCTE's 96-well Estrogen Receptor Transactivation Assay without AIME metabolic competence (metabolism negative), Deisenroth Lab (AID 2284029; active = hit-call score of the fitted dose curve at least 0.9, where 1 is the maximum)
Outline: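 Chemicals (10-point series, 0.002-200 uM) were incubated 2 h with alginate-water microspheres lacking S9. The conditioned medium was then transferred onto VM7Luc4E2 cells for 24 h. Viability was measured by protease-substrate cleavage to a fluorescent probe, with loss of signal fitted bidirectionally; n≥4 experimental replicates.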

CC1CCCCC1NC(=O)Nc1ccccc1 (configuration not stated)
outcome [1]: inactive
outcome [2]: inactive
outcome [3]: inactive

Cc1ccc(N)cc1Cl
outcome [1]: inactive
outcome [2]: inactive
outcome [3]: inactive

CCC1(c2ccc(N)cc2)CCC(=O)NC1=O (configuration not stated)
outcome [1]: inactive
outcome [2]: inactive
outcome [3]: inactive

Nc1ccc(-c2ccc(N)c(Cl)c2)cc1Cl
outcome [1]: inactive
outcome [2]: inactive
outcome [3]: inactive

CC(C)CCCCCCOC(=O)c1ccccc1C(=O)OCCCCCCC(C)C
outcome [1]: inactive
outcome [2]: inactive
outcome [3]: inactive

COc1ccc(C=O)cc1OC
outcome [1]: inactive
outcome [2]: inactive
outcome [3]: inactive

CC12CC1(C)C(=O)N(c1cc(Cl)cc(Cl)c1)C2=O (configuration not stated)
outcome [1]: inactive
outcome [2]: inactive
outcome [3]: inactive

N#CCCO
outcome [1]: inactive
outcome [2]: inactive
outcome [3]: inactive

COc1ccc(C=O)cc1
outcome [1]: inactive
outcome [2]: inactive
outcome [3]: inactive

Oc1cccc2cccnc12
outcome [1]: inactive
outcome [2]: inactive
outcome [3]: inactive

COc1ccc(C(O)(c2cncnc2)C2CC2)cc1 (configuration not stated)
outcome [1]: inactive
outcome [2]: inactive
outcome [3]: inactive

C[C@]12CC[C@H](O)CC1=CC[C@@H]1[C@@H]2CC[C@]2(C)C(=O)CC[C@@H]12
outcome [1]: inactive
outcome [2]: inactive
outcome [3]: inactive

CCCCCCCCC(=O)NCc1ccc(O)c(OC)c1
outcome [1]: inactive
outcome [2]: inactive
outcome [3]: inactive

C=CC#N
outcome [1]: inactive
outcome [2]: inactive
outcome [3]: inactive
outcome [4]: inactive
outcome [5]: inactive

NC(=O)CF
outcome [1]: inactive
outcome [2]: inactive
outcome [3]: inactive

CC(C)OC(=O)Nc1ccccc1
outcome [1]: inactive
outcome [2]: inactive
outcome [3]: inactive

O=C(OC1CCCCC1)c1ccccc1C(=O)OC1CCCCC1
outcome [1]: inactive
outcome [2]: inactive
AC50 [4]: 20.5 µM (active)
AC50 [5]: 10.1 µM (active)
outcome [6]: inactive
outcome [7]: inactive

COc1cc2c(cc1OC)[C@@]13CCN4CC5=CCO[C@H]6CC(=O)N2[C@H]1[C@H]6[C@H]5C[C@H]43
outcome [1]: inactive
outcome [2]: inactive
outcome [3]: inactive

Clc1ccc(C2(Cn3cncn3)CC(Br)CO2)c(Cl)c1 (configuration not stated)
outcome [1]: inactive
outcome [2]: inactive
outcome [3]: inactive

CCCCCCCCCl
outcome [1]: inactive
outcome [2]: inactive
outcome [3]: inactive

CCCCOCCOC(C)=O
outcome [1]: inactive
outcome [2]: inactive
outcome [3]: inactive

Cc1ccccc1C(=O)Nc1cccc(OC(C)C)c1
outcome [1]: inactive
outcome [2]: inactive
outcome [3]: inactive

Nc1ccc(N=Nc2ccc(-c3ccc(N=Nc4c(S(=O)(=O)O)cc5cc(S(=O)(=O)O)c(N=Nc6ccccc6)c(O)c5c4N)cc3)cc2)c(N)c1
outcome [1]: inactive
outcome [2]: inactive
outcome [3]: inactive

ClC(Cl)=C(Cl)C(Cl)=C(Cl)Cl
outcome [1]: inactive
outcome [2]: inactive
outcome [3]: inactive

CCOP(=S)(OCC)Oc1ccc(S(C)=O)cc1 (configuration not stated)
outcome [1]: inactive
outcome [2]: inactive
outcome [3]: inactive

O=C(Cc1ccccc1)c1ccccc1
outcome [1]: inactive
outcome [2]: inactive
outcome [3]: inactive

O=CC=O
outcome [1]: inactive
outcome [2]: inactive
outcome [3]: inactive

O=c1[nH]c(=O)[nH]c(=O)[nH]1
outcome [1]: inactive
outcome [2]: inactive
outcome [3]: inactive

O=S(=O)(c1ccc(Cl)cc1)c1ccc(Cl)cc1
outcome [1]: inactive
outcome [2]: inactive
outcome [3]: inactive
